Source: PubChem BioAssay
Sampled rows, rich in hits. Any-hit rate of the full collection: about 12%.
JMJD2A Tudor inh: JMJD2A Tudor domain (human) inhibition. Potency, µM (doses to about 114 µM), for inactives: at the highest dose activity change, negative = inhibition, usual class: inhibitors. 390,000 compounds, 4.4% hits. AlphaScreen JMJD2A-Tudor / H3K4me3 peptide binding. O75164; note: % is set by controls: 0 for no effect and ±100 for the full control effect; nearly all actives have a fitted effect of over 50% in size
Sfp PPTase inh: inhibitors of Bacillus subtilis Sfp phosphopantetheinyl transferase. 310,000 compounds, 3.5% hits. Q9F4F7. Potency, µM, without a hit: largest response in the series, negative = inhibition, most hits filed as inhibitors. Biochemical Sfp PPTase activity, qHTS;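 note: the enzyme is Sfp with the accession as filed and its product quenches rhodamine fluorescence; 0% = enzyme reaction without inhibitor and -100% = no enzyme wells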
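Fluorescence-quenching assay with 15 nM Sfp, 5 uM rhodamine-CoA and 12.5 uM BHQ-2-labelled ybbR peptide in pH 7.6 Hepes/MgCl2 buffer. Enzyme was pre-incubated with compound for 15 min at room temperature. Rate was taken from the 30-min fluorescence change (525/598 nm).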
BAZ2B block: inhibitors of human BAZ2B bromodomain; AlphaScreen BAZ2B-H3K14Ac peptide displacement; AID 504333; 360,000 compounds, 4.4% hits; Q9UIF8; Potency, µM (highest dose often 114 µM), without a hit: at the top dose activity change, negative = inhibition, actives largely listed as inhibitors; note: % is set by controls: 0 for no effect and ±100 for the full control effect; nearly all actives have a fitted effect of over 60% in size
Target sequence (Q9UIF8 whole entry, looked up): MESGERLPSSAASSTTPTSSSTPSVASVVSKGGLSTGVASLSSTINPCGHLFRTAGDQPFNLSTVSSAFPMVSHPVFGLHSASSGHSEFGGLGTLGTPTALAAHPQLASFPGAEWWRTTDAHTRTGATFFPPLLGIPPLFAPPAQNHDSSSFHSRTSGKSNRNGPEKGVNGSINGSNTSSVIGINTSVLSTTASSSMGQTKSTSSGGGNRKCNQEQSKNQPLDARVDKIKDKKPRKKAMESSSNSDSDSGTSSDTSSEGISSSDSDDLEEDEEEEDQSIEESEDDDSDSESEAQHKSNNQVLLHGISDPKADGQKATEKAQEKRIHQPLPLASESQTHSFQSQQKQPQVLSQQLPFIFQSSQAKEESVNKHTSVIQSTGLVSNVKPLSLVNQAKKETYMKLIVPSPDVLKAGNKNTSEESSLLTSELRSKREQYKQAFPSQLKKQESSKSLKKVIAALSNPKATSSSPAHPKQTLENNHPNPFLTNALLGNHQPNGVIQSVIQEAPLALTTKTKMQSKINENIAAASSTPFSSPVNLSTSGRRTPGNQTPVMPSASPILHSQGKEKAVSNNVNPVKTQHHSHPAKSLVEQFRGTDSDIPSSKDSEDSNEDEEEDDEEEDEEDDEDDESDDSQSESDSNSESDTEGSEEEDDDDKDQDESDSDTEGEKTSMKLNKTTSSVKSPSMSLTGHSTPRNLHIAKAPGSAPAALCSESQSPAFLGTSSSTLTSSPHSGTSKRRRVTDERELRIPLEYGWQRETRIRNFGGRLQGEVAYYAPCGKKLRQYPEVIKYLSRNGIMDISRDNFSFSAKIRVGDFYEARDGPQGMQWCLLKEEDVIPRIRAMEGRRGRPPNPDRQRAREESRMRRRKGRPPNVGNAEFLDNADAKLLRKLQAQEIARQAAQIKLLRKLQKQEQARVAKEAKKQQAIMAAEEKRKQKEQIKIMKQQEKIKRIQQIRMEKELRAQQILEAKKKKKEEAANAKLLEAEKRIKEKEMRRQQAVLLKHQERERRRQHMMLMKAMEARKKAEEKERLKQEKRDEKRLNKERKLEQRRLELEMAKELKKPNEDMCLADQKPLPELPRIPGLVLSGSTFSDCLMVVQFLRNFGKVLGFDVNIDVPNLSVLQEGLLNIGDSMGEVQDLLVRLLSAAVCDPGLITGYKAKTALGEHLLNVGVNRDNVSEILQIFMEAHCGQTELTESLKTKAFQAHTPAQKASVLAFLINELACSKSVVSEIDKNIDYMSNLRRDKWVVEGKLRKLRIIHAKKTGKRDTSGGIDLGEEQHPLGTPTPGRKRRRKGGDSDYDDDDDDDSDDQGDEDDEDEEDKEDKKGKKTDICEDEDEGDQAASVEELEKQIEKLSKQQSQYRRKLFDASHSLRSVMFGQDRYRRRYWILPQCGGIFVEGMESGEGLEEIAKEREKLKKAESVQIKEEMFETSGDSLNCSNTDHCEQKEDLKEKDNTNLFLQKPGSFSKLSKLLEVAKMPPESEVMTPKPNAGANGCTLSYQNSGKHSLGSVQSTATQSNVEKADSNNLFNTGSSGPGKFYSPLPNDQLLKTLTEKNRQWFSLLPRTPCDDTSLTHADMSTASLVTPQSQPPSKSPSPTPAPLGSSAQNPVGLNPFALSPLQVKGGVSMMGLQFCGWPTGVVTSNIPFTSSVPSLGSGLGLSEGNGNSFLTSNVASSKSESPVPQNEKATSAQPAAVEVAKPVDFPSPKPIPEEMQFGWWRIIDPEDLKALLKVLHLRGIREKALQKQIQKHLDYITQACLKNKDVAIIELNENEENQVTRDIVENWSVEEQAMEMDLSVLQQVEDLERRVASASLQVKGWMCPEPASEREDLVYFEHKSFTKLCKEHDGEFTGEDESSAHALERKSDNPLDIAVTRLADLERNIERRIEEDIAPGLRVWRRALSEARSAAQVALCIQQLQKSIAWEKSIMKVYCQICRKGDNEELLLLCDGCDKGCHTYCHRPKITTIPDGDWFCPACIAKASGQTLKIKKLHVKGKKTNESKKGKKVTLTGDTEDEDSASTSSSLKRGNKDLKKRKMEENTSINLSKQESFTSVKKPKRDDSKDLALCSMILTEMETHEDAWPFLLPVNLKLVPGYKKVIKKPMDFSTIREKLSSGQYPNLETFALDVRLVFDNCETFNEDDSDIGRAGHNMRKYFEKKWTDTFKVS
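AlphaScreen luminescence quantifies BAZ2B engagement of H3K14Ac peptide; the protein and biotinylated peptide are both at 50 nM final, buffer PBS pH 7.4 with 0.01% Tween-20, all steps at room temperature.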
PLK1 PBD inh: blocks phosphopeptide binding to human PLK1 polo-box domain. AID 720504. Potency, µM, inactives show max response, negative = inhibition, hits mostly inhibitors. P53350. Plk1 PBD binding of FITC phosphopeptide, fluorescence polarization. 360,000 compounds, 2.8% hits; note: series mostly up to about 57 µM; % is set by controls: 0 for no effect and ±100 for the full control effect; nearly all actives have a fitted effect of over 65% in size
HP1b chromo inh: blocks HP1-beta chromodomain binding to methylated histone tails. 390,000 compounds, 0.56% hits. AlphaScreen HP1-beta / biotin-H3K9me3 peptide binding. Potency, µM (titrated, usually from 114 µM), without a hit: top-dose activity change, negative = inhibition, usual class: inhibitors. P83916; note: nearly all actives have a fitted effect of over 70% in size
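AlphaScreen: HP1-beta (50 nM) preformed 30 min with biotin-H3(1-18)K9me3 peptide (50 nM) in PBS pH 7.4, 0.01% Tween-20. Compound added for 30 min at RT, then streptavidin donor/nickel chelate acceptor beads (10 ug/mL) for 30 min.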
G9a inh: G9a (human) methyltransferase inhibition; Q96KQ7; G9a H3K9 monomethylation, AlphaScreen, 2 h; Potency, µM (top dose mostly 102 µM), without a hit: top-dose activity, negative = inhibition, actives largely listed as inhibitors; 350,000 compounds, 8.8% hits; AID 504332; note: % is set by controls: 0 for no effect and ±100 for the full control effect; nearly all actives have a fitted effect of over 75% in size
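Using a bead-based AlphaScreen, monomethylated H3K9 product from 2 h room-temperature reactions (G9a 20 nM, peptide 500 nM, SAM 20 uM) was detected with 0.5 ug/mL rabbit anti-H3K9me1 antibody.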
Numbers without * were called inactive; u = inconclusive; x = no result shown; [ ] = dose if it differs, or a comment. Calls come from the whole dose curve; as a rule, active = well fitted curve in the direction sought with a large enough effect; inconclusive = small, poorly fitted or top-dose-only effect, or another doubt; inactive = no such curve, though single readings can be large; an effect the other way counts as inactive or inconclusive. Potency is the fitted concentration of half-maximal effect.

SMILES	JMJD2A Tudor inh	Sfp PPTase inh	BAZ2B block	PLK1 PBD inh	HP1b chromo inh	G9a inh
COc1ccc(CCNC(=O)C2COc3ccccc3C2)cc1OC (configuration not stated)	-6%	x	3%	x	19%[57 µM]	2%[59 µM]
O=c1c2cc(Cl)ccc2nc(-c2ccccc2)n1O	u	11%	79µM*	-1%	-1%	-29%
O=C(O)CCNc1cc(N2CCN(C(=O)c3ccco3)CC2)c2noc3c2c1C(=O)c1ccccc1-3	18µM*	-23%	13µM*	49%	u	10µM*
O=C(/C=C/c1ccccc1)c1ccc(NC2=NCCCS2)cc1	u	-13%	u	-8%	-30%	u
COC(=O)[C@@]1(Cc2ccccc2)[C@H]2c3cc(C(=O)N(C)C)n(Cc4cc(F)c(F)c(F)c4)c3C[C@H]2CN1C(=O)c1ccccc1	x	0%	x	x	x	x
COc1ccc(S(=O)(=O)Oc2cc(C(=S)N3CCOCC3)ccc2OC)cc1	-30%	-4%	-26%	u	-8%	35µM*
COCCn1nnnc1CN(Cc1ccco1)Cc1cc2cc3c(cc2[nH]c1=O)OCO3	-9%	-5%	-5%	-3%	47%	-1%[12.7 µM]
CC(C)c1ccc2c(c1)CCC1C(C)(C(N)=O)CCCC21C (configuration not stated)	x	-6%	x	x	x	x
O=C(NCc1ccccc1)c1cc(C2CCCCN2S(=O)(=O)c2cccc3cccnc23)on1 (configuration not stated)	x	x	x	3%	x	x
C=CCOc1ccccc1C(=O)/C=C1/C(=O)Nc2ccccc21	u	79µM*	-34%	u	-13%	u
O=C(CCc1nc2ccccc2s1)NC1CCOC1=O (configuration not stated)	-9%[11.4 µM]	12%	14%	24µM*	-11%	40%[59 µM]
CCN(CC)CCN(C(=O)c1ccc(Br)s1)c1nc2cc3c(cc2s1)OCCO3	-13%	-21%	x	-9%	36%	50µM*
CCc1ncnc2cc(OC)c(OC)cc12	x	-11%	x	x	x	3%[12.7 µM]
Cc1ccc(-c2cc(-c3ccco3)c3c(N)c(C(=O)NN)oc3n2)cc1	u	u	u	2%	-1%	x
O=C(c1csnn1)N1CCC2(CC1)CN(c1cccc(-c3ccccc3)c1)C2	x	-19%	x	x	x	6%[12.7 µM]
CCCNC(=O)c1csc(Nc2cccc3ccccc23)n1	-33%	-11%	u	-6%	-5%	16%[0.501 µM]
O=C(c1ccc2c(c1)N(Cc1ccc(F)cc1)C(=O)c1ccccc1S2(=O)=O)N1CCCCCC1	-20%	x	-12%	x	16%	-29%[59 µM]
CCOC(=O)c1[nH]c(C)c(C(=O)N2CCN(c3ccc(OC)cc3)CC2)c1C	-33%	0%	x	-7%	27%	u
O=C1NC(=O)/C(=C\c2ccc(Sc3ccc(Cl)cc3)o2)N1	-36%	-14%	-33%	u	4%	-40%[59 µM]
COc1ccc(C2/C(=C(/O)c3cnn(-c4ccccc4)c3C)C(=O)C(=O)N2CCN(C)C)cc1OC (configuration not stated)	18µM*	x	x	-9%	25%	x
CC(C)C[C@@H]1NC(=O)[C@H](Cc2ccc(O)cc2)NC(=O)c2cc([N+](=O)[O-])cc(I)c2NCCC[C@@H](C(N)=O)NC1=O	-19%	-12%	u	-13%	22%	71µM*
C#CCOCCOCCOCCNc1nc(N2CCN(C(=O)[C@H](CCCN=C(N)N)n3cc(C(N)[C@@H](C)CC)nn3)CC2)nc(N2CCN(C(=O)[C@H](CCC(=O)O)n3cc([C@@H](N)CCCCN)nn3)CC2)n1 (some centres not stated)	89µM*	x	x	-1%	17%	x
Cc1ccc([N+](=O)[O-])cc1NC(=S)NC(=O)C(C)(C)C	-24%	10%	u	-23%	-10%	-50%
O=C(Nc1cccc([N+](=O)[O-])c1)c1ccc2c(c1)C(=O)N(c1ccccn1)C2=O	-17%	-16%	-34%	-21%	-35%	u
Cn1c(CNC(=O)c2ccco2)nnc1SCC(=O)Nc1ccc(Cl)cc1	-26%	x	6%	-2%	37%	-20%
SMILES	JMJD2A Tudor inh	Sfp PPTase inh	BAZ2B block	PLK1 PBD inh	HP1b chromo inh	G9a inh
O=C(N/N=C/c1cc(Br)cc(Br)c1O)c1ccncc1	13µM*	6%	8.9µM*	31%	38%	50µM*
CCC(C)(C)NC(=O)C(c1ccc(OC)cc1)N(C(=O)CCC(=O)Nc1cc(C)on1)c1ccc2c(c1)OCCO2 (configuration not stated)	-13%	22%	-9%	-12%	35%	10%
N#C/C(=C(/N)Sc1ccc(N)cc1)c1ccccc1C(F)(F)F	x	-16%	x	x	x	x
CCN(Cc1cccs1)C(=O)CN1C(=O)NC(c2ccccc2)(c2ccccc2)C1=O	-30%	x	-4%	-13%	7%	7.9µM*
CC(C)(C)C(=O)N1CCN(c2ccc(Cl)cc2[N+](=O)[O-])CC1	-30%	-2%	u	2%	-21%	2%[59 µM]
Cc1sc2nc(C(C)Sc3n[nH]c(N)n3)[nH]c(=O)c2c1C (configuration not stated)	x	56µM*	-5%	x	x	25µM*
Cc1ccccc1CNC(=O)CN1CCSc2ccccc21	u	x	u	x	-3%[57 µM]	-32%[59 µM]
CCOC(=O)c1c(NC(=S)Nc2cccnc2)sc(C)c1C	-16%	-40%	u	u	12%	45µM*
CC(Sc1nc2c(c(=O)[nH]1)CCCC2)C(=O)Nc1cc(C(F)(F)F)ccc1Cl (configuration not stated)	-17%	x	0%	x	3%	-36%[59 µM]
Cc1cc(=O)[nH]c2cc(O)ccc12	-13%	10%	11%	-1%	3%	-14%
COc1ccc(C(=O)Oc2cc(-c3ccc4c(c3)OCO4)cc(=O)c3c(C)oc(C)c23)cc1	-17%	x	-30%	x	18%	u
O=C(NC1CCCC1)C(c1ccccn1)N(C(=O)c1csnn1)c1ccccc1F (configuration not stated)	-17%	6%	1%	-2%	-22%	4%
COc1ccc(C)cc1NC(=O)Cc1csc(NC(=O)Nc2ccccc2OC)n1	x	x	x	30µM*	x	x
O=C(COC(=O)c1ccc(O)cc1)Nc1cc(S(=O)(=O)N2CCCCCC2)ccc1Cl	x	x	x	-6%	x	x
O=C(NC1CCCCC1)c1ccc(-c2cn[nH]c2)c2ccoc12	x	x	x	-10%	x	x
